# According to PubChem BioAssay (NCI):
# Compounds without any hit were thinned out: in the full panel of roughly 83,000, 20% have a hit.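 Interpretation: 100, growth as untreated; towards 0, rising growth inhibition; 0, no net growth; 0 to -100, cell death. Compounds scoring below 10 were considered active.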 Values without a mark were called inactive. Calls of active or inactive are those of the source.
# Key:
# Assay in all cases: NCI-60 one-dose screen, 48 h (100 = growth as untreated, 0 = no growth, -100 = all killed)
# Conditions in all cases: 10 µM unless noted
# NCI-H23 lung = tested on: NCI-H23 lung
# NCI-H226 lung = tested on: NCI-H226 lung
# NCI-H322M lung = tested on: NCI-H322M lung
# HOP-62 NSCLC = tested on: HOP-62 NSCLC
# NCI-H460 lung = tested on: NCI-H460 lung
# HOP-92 NSCLC = tested on: HOP-92 NSCLC
# NCI-H522 lung = tested on: NCI-H522 lung
# A549/ATCC NSCLC = tested on: A549/ATCC NSCLC
# 786-0 renal = tested on: 786-0 renal
# COLO 205 colon = tested on: COLO 205 colon
# DU-145 prostate = tested on: DU-145 prostate
# K-562 leukemia = tested on: K-562 leukemia
# MALME-3M melanoma = tested on: MALME-3M melanoma
# MDA-MB-231 breast = tested on: MDA-MB-231 breast
# RXF 393 renal = tested on: RXF 393 renal
# SF-268 CNS = tested on: SF-268 CNS
# SF-295 CNS = tested on: SF-295 CNS
# SF-539 CNS = tested on: SF-539 CNS
# UACC-257 melanoma = tested on: UACC-257 melanoma
# M14 melanoma = tested on: M14 melanoma
SMILES,growth (NCI-H23 lung),growth (NCI-H226 lung),growth (NCI-H322M lung),growth (HOP-62 NSCLC),growth (NCI-H460 lung),growth (HOP-92 NSCLC),growth (NCI-H522 lung),growth (A549/ATCC NSCLC),growth (786-0 renal),growth (COLO 205 colon),growth (DU-145 prostate),growth (K-562 leukemia),growth (MALME-3M melanoma),growth (MDA-MB-231 breast),growth (RXF 393 renal),growth (SF-268 CNS),growth (SF-295 CNS),growth (SF-539 CNS),growth (UACC-257 melanoma),growth (M14 melanoma)
C=CCCCOC1[C@H](OCc2ccccc2)C(OCc2ccccc2)C(OC)O[C@@H]1CNC(=O)c1cccc(I)c1 (stereo not given in full),44.2%,66.5%,70.3%,77.7%,-7.83% (active),67.2%,42.1%,27.2%,39.5%,36.9%,49.7%,52%,80.4%,58%,38.1%,31.3%,35%,31.8%,36.8%,47.1%
Cc1cc(Nc2cc(N3CCN(C)CC3)nc(Sc3ccc(NC(=O)C4CC4)cc3)n2)n[nH]1,38.2%,36.3%,58.8%,18.4%,14.1%,12.1%,24.1%,20.6%,48.4%,-29.3% (active),55.7%,8.47% (active),29.3%,37.1%,-18.7% (active),48.6%,32.7%,9.92% (active),18.1%,22.3%
COC(=O)[C@@H](OC)[C@@H]1Cc2cc3cc(OC4CC(OC5CC(O)C(O)C(C)O5)C(O)C(C)O4)c(C)c(O)c3c(O)c2C(=O)[C@H]1OC1CC(OC2CC(OC3CC(C)(O)C(O)C(C)O3)C(O)C(C)O2)C(O)C(C)O1 (stereo not given in full),-47.3% (active),-41.9% (active),12.3%,6.33% (active),4.95% (active),-15.6% (active),-30.3% (active),8.71% (active),9.07% (active),-37.2% (active),10.2%,4.16% (active),-58% (active),-8.44% (active),-73% (active),3.86% (active),-10.6% (active),-41.6% (active),-11.2% (active),-71.5% (active)
CN1[C@@H]2CC[C@H]1/C(=C\c1ccccc1)C1=C2[C@@H](c2ccccc2)C(C#N)=C(N)O1,78.6%,67.2%,94.8%,90.6%,92.7%,78.7%,74%,48.3%,73.4%,80.4%,51.5%,64.4%,88.8%,94.9%,63%,77%,83.8%,97.8%,54.6%,75.6%
C=CC(=O)N1CCC[C@H](n2c(=O)n(-c3ccc(Oc4ccccc4)cc3)c3c(N)ncnc32)C1,92.7%,79.1%,19.3%,82.8%,96.2%,85.7%,11.3%,58.3%,85.3%,93.1%,62.4%,66.7%,98.2%,99.6%,84.8%,71.6%,98.4%,104%,62.9%,84.1%
NC(=O)Nc1cc(-c2cccc(F)c2)sc1C(=O)N[C@H]1CCCNC1,-15.3% (active),6.7% (active),-17.8% (active),-39.2% (active),-21.6% (active),-69.2% (active),-19.2% (active),-35.4% (active),-82.8% (active),-65.3% (active),-8.14% (active),2.46% (active),0.0893% (active),-8.48% (active),-89.1% (active),-9.94% (active),3.74% (active),-77.5% (active),5.95% (active),-13.8% (active)
COc1ccc(COc2cc3oc(=O)c4cc(C(C)O)ccc4c3cc2OC)cc1 (stereo not given),70.8%,55.4%,83.8%,36.9%,58.4%,55.2%,35.1%,48.6%,62.4%,49.3%,94.9%,20.1%,66.8%,67.2%,47.8%,55.8%,49%,60.7%,42.8%,57.6%
